Measurements from PubChem BioAssay.
Calls of active or inactive are those of the source.

How the values were obtained:
[1] = tested on: Human papillomavirus type 1a protein E7 (residues 44-93); assay: small molecules binding HPV E7 44-93 – biochemical, small-molecule microarray, residues 44-93, 635 nm fluorescence, primary screen (AID 1108); details: fluorescence 635 nm, higher = more signal;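 further: E7 fragment applied at 1 µg/mL in TBST for 1 h at 4 C; score combines spot fluorescence with its signal to noise ratio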
[2] = hepatitis C replication reporter changes, two-sided – Huh7 cells, luciferase reporter, HCV replication inhibitor project, primary screen (AID 1109); details: Huh7 HCV replicon luciferase reporter, 48 h; higher = more signal;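 further: huh7 hepatoma cells harbouring a luciferase neomycin HCV replicon reporter; luciferase luminescence as measure of HCV replicon replication; test concentration not given here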
[3] = molecular target: Left-right determination factor 2 (Homo sapiens) (UniProt O00292); assay: small molecules binding LEFTY2 protein – biochemical, small-molecule microarray, 635 nm fluorescence scan, primary screen (AID 1110); details: higher = more signal
Sequence of Left-right determination factor 2 (Homo sapiens) (O00292 whole entry, looked up): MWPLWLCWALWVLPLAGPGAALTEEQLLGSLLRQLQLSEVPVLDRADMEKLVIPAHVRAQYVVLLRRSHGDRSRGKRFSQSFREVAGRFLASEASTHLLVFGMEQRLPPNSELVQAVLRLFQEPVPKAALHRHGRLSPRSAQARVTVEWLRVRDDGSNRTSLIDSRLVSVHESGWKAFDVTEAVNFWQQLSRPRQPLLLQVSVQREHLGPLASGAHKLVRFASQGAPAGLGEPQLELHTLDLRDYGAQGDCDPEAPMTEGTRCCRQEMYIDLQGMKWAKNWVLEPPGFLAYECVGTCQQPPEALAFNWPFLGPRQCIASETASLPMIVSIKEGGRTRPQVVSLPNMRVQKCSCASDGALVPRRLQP

[4] = molecular target: Calmodulin-1 (Homo sapiens) (UniProt P0DP23); assay: small molecules binding calmodulin-1 with EGTA – biochemical, small-molecule microarray, Cy5-labelled CALM1, profiling panel (AID 1111); details: Cy5-CALM1 binding fluorescence, higher = more signal;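 further: labelled calmodulin applied in Tris saline Tween buffer holding calcium plus EGTA and DTT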
[5] = molecular target: Calmodulin-1 (Homo sapiens) (UniProt P0DP23); assay: small molecules binding Ca-loaded calmodulin-1 – biochemical, small-molecule microarray, Cy5-labelled CALM1, plus calcium, artefact control for SMM control-protein annotation, profiling panel (AID 1112); details: Cy5-CALM1 binding fluorescence, higher = more signal;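 further: score merges spot fluorescence with signal to noise from triplicate slides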
[6] = probe aWnt5a binding to arrayed compounds – biochemical, biotinylated probe, 635/667 nm fluorescence, primary screen (AID 1113); details: small-molecule microarray, higher = more signal;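 further: score merges 667 nm fluorescence intensity with signal-to-noise per printed feature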
[7] = probe aShh binding to arrayed compounds – biochemical, biotinylated probe, 635/667 nm fluorescence, primary screen (AID 1114); details: small-molecule microarray, higher = more signal;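 further: probe is biotin-labelled aShh protein from a stem cell growth factor screen; measures binding of labelled protein to compounds printed on the slide; score merges feature fluorescence at 667 nm with signal-to-noise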
[8] = probe aNog binding to arrayed compounds – biochemical, biotinylated probe, 635/667 nm fluorescence, primary screen (AID 1115); details: small-molecule microarray, higher = more signal;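 further: probe is biotinylated aNog protein used at 0.15 µg/mL for 1 h at 4 C; z-score combines 667 nm fluorescence of each spot with its signal to noise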
[9] = molecular target: Torsin-1A-interacting protein 1 (Homo sapiens) (UniProt Q5JTV8); assay: compound microarray binding of lysate hLAP1 – cell lysate, small-molecule microarray, COS7 lysate, 635/667 nm fluorescence, primary screen (AID 1116); details: 635 nm fluorescence, higher = more signal
Sequence of Torsin-1A-interacting protein 1 (Homo sapiens) (Q5JTV8 whole entry, looked up): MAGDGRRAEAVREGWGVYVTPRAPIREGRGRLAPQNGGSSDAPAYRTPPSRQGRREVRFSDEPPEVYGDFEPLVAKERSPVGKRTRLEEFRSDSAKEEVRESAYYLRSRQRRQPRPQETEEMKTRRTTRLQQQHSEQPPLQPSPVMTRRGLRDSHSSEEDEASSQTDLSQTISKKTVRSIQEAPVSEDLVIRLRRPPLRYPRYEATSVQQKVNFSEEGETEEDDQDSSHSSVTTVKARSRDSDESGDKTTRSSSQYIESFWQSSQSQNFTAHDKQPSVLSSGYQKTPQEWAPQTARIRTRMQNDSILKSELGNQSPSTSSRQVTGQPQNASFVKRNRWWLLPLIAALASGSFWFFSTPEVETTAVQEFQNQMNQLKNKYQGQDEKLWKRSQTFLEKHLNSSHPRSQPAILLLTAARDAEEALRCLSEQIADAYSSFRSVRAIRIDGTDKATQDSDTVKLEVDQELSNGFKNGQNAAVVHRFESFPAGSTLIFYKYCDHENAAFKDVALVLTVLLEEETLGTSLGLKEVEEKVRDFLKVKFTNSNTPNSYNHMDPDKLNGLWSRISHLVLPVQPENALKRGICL

[10] = molecular target: Alpha-bungarotoxin (Bungarus multicinctus) (UniProt P60615); assay: compounds binding labelled alpha-BTX control protein – biochemical, small-molecule microarray, Alexa647 label, 635/667 nm fluorescence, artefact control for SMM control protein annotation, profiling panel (AID 1117); details: alpha-BTX-A647 binding fluorescence, higher = more signal
Sequence of Alpha-bungarotoxin (Bungarus multicinctus) (P60615 whole entry, looked up): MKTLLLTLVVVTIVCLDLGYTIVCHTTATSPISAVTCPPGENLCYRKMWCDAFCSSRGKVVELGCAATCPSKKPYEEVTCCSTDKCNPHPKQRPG

Albumin (Bos taurus) = Albumin (Bos taurus) (UniProt P02769); assay: compounds binding labelled BSA control protein – biochemical, small-molecule microarray, Alexa647 label, 635/667 nm fluorescence, artefact control for SMM control protein annotation, profiling panel (AID 1118); details: BSA-A647 binding, fluorescence 635 nm, higher = more signal;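 further: score merges 667 nm emission intensity and signal-to-noise per printed compound spot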
Sequence of Albumin (Bos taurus) (P02769 whole entry, looked up): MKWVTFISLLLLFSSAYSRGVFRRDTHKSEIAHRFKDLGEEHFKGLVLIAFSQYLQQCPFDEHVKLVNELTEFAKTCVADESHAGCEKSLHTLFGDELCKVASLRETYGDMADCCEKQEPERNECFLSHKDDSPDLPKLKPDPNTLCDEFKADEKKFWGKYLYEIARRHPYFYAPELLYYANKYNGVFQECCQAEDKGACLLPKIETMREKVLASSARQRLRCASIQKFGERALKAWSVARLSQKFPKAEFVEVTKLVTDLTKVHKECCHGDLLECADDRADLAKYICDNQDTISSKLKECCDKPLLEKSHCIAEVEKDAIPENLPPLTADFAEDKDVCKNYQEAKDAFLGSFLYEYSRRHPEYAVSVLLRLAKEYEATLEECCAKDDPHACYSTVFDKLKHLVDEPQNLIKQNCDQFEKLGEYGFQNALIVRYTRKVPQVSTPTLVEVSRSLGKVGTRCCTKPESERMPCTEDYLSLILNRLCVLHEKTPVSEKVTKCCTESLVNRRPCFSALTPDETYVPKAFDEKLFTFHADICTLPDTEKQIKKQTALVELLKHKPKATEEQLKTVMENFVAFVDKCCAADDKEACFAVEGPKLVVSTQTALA

[11] = probe aXIP binding to arrayed compounds – biochemical, NeuroSMM set, 635/667 nm fluorescence, primary screen (AID 1119); details: small-molecule microarray, higher = more signal, called active from +8 up or from −8 down;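 further: probe is the protein aXip251-270 applied at 1 µg/mL to compound-printed slides; binding of probe to printed compounds measured as 667 nm fluorescence plus signal to noise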
[12] = probe aNOTCH3 binding on compound microarray – biochemical, small-molecule microarray, 635/667 nm fluorescence, primary screen (AID 1120); details: higher = more signal;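 further: probe is a biotin-tagged antibody raised against NOTCH3 rather than NOTCH3 protein; score merges spot fluorescence near 667 nm with spot signal to noise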
[13] = probe aNOTCH2 binding on compound microarray – biochemical, small-molecule microarray, 635/667 nm fluorescence, primary screen (AID 1121); details: higher = more signal;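 further: score merges feature fluorescence read at 667 nm with its signal to noise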
[14] = molecular target: Carbonic anhydrase 2 (Homo sapiens) (UniProt P00918); assay: compounds binding carbonic anhydrase 2 – biochemical, small-molecule microarray, Alexa647-labelled CAII, profiling panel (AID 1122); details: CAII-A647 binding fluorescence, higher = more signal
[15] = COS7 lysate on small-molecule microarray, probe aHis, 635 nm (AID 1123); details: COS7 cell lysate, fluorescence, higher = more signal;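 further: z-score combines 667nm fluorescence intensity with signal-to-noise per printed compound spot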
[16] = probe aLAP1 signal on lysate-treated microarray – cell lysate, small-molecule microarray, COS7 lysate, primary screen (AID 1124); details: probe aLAP1, fluorescence, higher = more signal;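 further: lysate comes from COS7 cells expressing LAP1 and is applied at 0.3 µg/mL; score merges spot fluorescence near 667 nm with signal-to-noise over triplicate slides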
Sam68 (KHDRBS1) = assay: compounds binding KHDRBS1 protein – biochemical, small-molecule microarray, 635 nm fluorescence, primary screen (AID 1125); details: higher = more signal;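 further: score merges 667 nm channel intensity with signal to noise over triplicate slides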
[17] = tested on: Chordin-like protein 2 (CHRDL2); assay: compounds binding chordin-like 2 – biochemical, small-molecule microarray, 635 nm fluorescence, primary screen (AID 1126); details: fluorescence 635 nm, higher = more signal;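 further: printed compound slides probed with Chrdl2 protein at 4 µg/mL for 1 h at 4 C; score merges 667 nm emission intensity with signal to noise over three replicate slides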
[18] = molecular target: Concanavalin-A (Canavalia ensiformis) (UniProt P02866); assay: compounds binding concanavalin A lectin – biochemical, small-molecule microarray, Alexa647 label, 635 nm, artefact control for SMM control protein annotation, primary screen (AID 1127); details: ConA-A647 binding fluorescence, higher = more signal;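 further: z combines 667 nm emission intensity with signal-to-noise across three replicate slides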
Sequence of Concanavalin-A (Canavalia ensiformis) (P02866 whole entry, looked up): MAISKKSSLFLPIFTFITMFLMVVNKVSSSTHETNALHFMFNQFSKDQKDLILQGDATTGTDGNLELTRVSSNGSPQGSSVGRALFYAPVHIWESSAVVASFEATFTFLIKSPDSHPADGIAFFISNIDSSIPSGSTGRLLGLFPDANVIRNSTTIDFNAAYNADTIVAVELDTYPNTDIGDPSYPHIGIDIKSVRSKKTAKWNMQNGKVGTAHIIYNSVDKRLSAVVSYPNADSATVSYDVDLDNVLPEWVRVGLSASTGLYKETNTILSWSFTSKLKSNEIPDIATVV

| Structure (SMILES) | composite z-score [1] | z-score [2] | composite z-score [3] | composite z-score [4] | composite z-score [5] | composite z-score [6] | composite z-score [7] | composite z-score [8] | composite z-score [9] | composite z-score [10] | composite z-score (Albumin (Bos taurus)) | composite Z-score [11] | composite z-score [12] | composite z-score [13] | composite z-score [14] | composite z-score [15] | composite z-score [16] | composite z-score (Sam68 (KHDRBS1)) | composite z-score [17] | composite z-score [18] |
| --- | --- | --- | --- | --- | --- | --- | --- | --- | --- | --- | --- | --- | --- | --- | --- | --- | --- | --- | --- | --- |
| CCOC(=O)C1=C[C@@H](CC)N(S(=O)(=O)c2ccc(C)cc2)[C@H]1c1ccccc1 | 1.36 | -2.23 | 0.0917 | 1.07 | 0.26 | 0.0799 | -0.0709 | 0.925 | 0.905 | 0.54 | 0.874 | 0.339 (inactive) | 0.0539 | 0.0572 | 0.526 | 1.35 | 0.83 | 1.29 | 0.0777 | 1.1 |
| CCCCCN1CC=CC23O[C@@H]4C=CCOC(=O)[C@@H]4[C@H]2C(=O)N(CCCO)[C@@H]3C1=O (stereo not given in full) | 1.35 | -0.538 | -0.642 | -0.568 | 0.487 | -0.204 | -0.0709 | 0.0707 | 2.65 | -0.339 | 1.02 | 1.01 (inactive) | -0.245 | -0.155 | 0.851 | 2.39 | 0.937 | 1.28 | -0.205 | 0.221 |
| COc1ccc([Si](C)(C)[C@@H]2[C@@H](CCn3cc([C@H](O)c4ccccc4)nn3)O[C@]3(C(=O)N(Cc4cccc(N5CCOC5=O)c4)c4ccccc43)[C@H]2C)cc1 | -0.362 | -2.64 | -1.47 | -0.13 | 0.78 | -0.202 | -0.117 | -0.256 | -0.0689 | -0.85 | -0.424 | 0.25 (inactive) | -0.259 | -0.175 | -0.208 | -0.359 | -0.0364 | -0.217 | -1.14 | -0.348 |
| CCCNC(=O)[C@@]1(c2ccc([N+](=O)[O-])cc2)CC(=O)N(CC23CC4CC(CC(C4)C2)C3)[C@@H]1c1ccc(CO)cc1 | 0.914 | -2.86 | 0.421 | -0.865 | -0.827 | 0.0004 | -0.569 | 0.0278 | -0.303 | 1.01 | -0.161 | -0.639 (inactive) | -0.255 | -0.168 | 0.716 | 1.08 | 1.88 | 0.591 | -0.0438 | 0.531 |
| Cc1c(NC(=O)CC#N)c(=O)n(-c2ccccc2)n1C | 0.371 | -0.27 | 0.364 | 0.121 | -0.235 | -0.0944 | 0.253 | -0.434 | 0.292 | 1.08 | 0.407 | 0.676 (inactive) | 0.0876 | -0.193 | -0.064 | 0.0776 | 0.037 | 0.529 | 0.563 | 0.0636 |
| Cc1ccc(S[C@]2(C(=O)NCc3ccccc3)CC(=O)N(Cc3ccccc3Cl)[C@@H]2c2ccc(CO)cc2I)cc1 | -0.173 | -1.74 | -2.11 | -0.162 | 0.137 | -0.124 | -0.426 | -0.581 | 0.0931 | 1.7 | 0.451 | -0.422 (inactive) | -0.275 | -0.198 | 0.721 | 0.616 | 0.198 | -0.414 | -1.03 | -0.139 |
| O=C1O[C@H](c2ccccc2)[C@H](c2ccccc2)N2[C@H]1[C@@H](C(=O)N1CCN(c3ncccn3)CC1)[C@]1(C(=O)Nc3ccccc31)[C@H]2c1ccc(OCCO)cc1 | 1.42 | -1.67 | 0.609 | -0.316 | -0.802 | -0.0286 | -0.0578 | -0.0464 | 0.75 | 0.4 | 0.204 | -0.317 (inactive) | 0.183 | -0.0986 | 0.301 | 1.75 | 0.151 | 1.3 | 0.602 | 0.536 |
| Cc1ccc(S[C@]2(C(=O)O)CC(=O)N(C3Cc4ccccc4C3)[C@@H]2c2ccc(CO)cc2I)cc1 | -0.104 | -0.517 | -0.67 | -0.212 | -0.196 | -0.117 | -0.156 | 0.22 | 0.365 | 0.835 | -0.133 | -0.0549 (inactive) | -0.0725 | -0.0799 | 0.675 | 1.1 | 0.672 | -0.0018 | 0.0442 | 0.181 |
| C=CCC(OC(C)=O)[C@@H]1[C@@H](N(Cc2cc3ccccc3o2)C(=O)c2ccc(C)cc2)c2cc(OCCCO)ccc2N1C(=O)c1ccc2ccccc2c1 (stereo not given in full) | 0.0468 | -0.274 | 0.161 | -0.0375 | 0.37 | -0.0644 | 0.313 | -0.314 | 0.189 | -0.298 | 0.767 | 0.698 (inactive) | 0.0259 | -0.101 | 0.0486 | 0.605 | -0.069 | -0.0437 | 0.157 | -0.309 |
| O=C(CS)NCCCCCCNC(=O)[C@H]1C[C@H]2C(=O)NCC(=O)N2[C@H]1c1ccc(O)cc1 | -0.175 | -0.344 | -0.571 | -0.156 | 0.802 | -0.171 | -0.286 | -0.379 | -0.633 | 0.136 | -0.523 | 0.131 (inactive) | -0.25 | -0.14 | 0.696 | 0.677 | 0.621 | -0.272 | 0.129 | 0.336 |
| [N-]=[N+]=NCc1ccccc1C[C@]1(C(=O)O)N=C(c2ccc(OCCCO)cc2)O[C@H]1c1ccccc1CN=[N+]=[N-] | 1.43 | -1.21 | -0.524 | 1.74 | 0.411 | -0.0792 | -0.0146 | 1.16 | 0.978 | 1.68 | 0.938 | -0.313 (inactive) | -0.027 | -0.011 | 0.696 | 2.7 | 0.513 | 1.34 | -0.69 | 1.17 |
